The values that follow come from PubChem BioAssay AID720517 (National Center for Advancing Translational Sciences (NCATS), 2013).

Records with an inconclusive call do not appear. A number with no mark means an inactive call. Calls come from the whole dose curve; as a rule, active = well fitted activation curve with a large enough effect; inconclusive = small, poorly fitted or top-dose-only effect; inactive = flat fitted curve, though single readings scatter.

The assay can be described thus: qHTS for Inhibitors of Cell Surface uPA Generation: FP59 Counterscreen for Cherry-picked Compounds. Note: 0% is about no effect. Particulars: FP59 anthrax toxin cytotoxicity counterscreen, cells; series mostly up to 115 µM; activity (protection from FP59): at the top concentration.
For `COc1cc(CNCCc2ccccc2)cc(Br)c1OCC(=O)Nc1ccccc1C`, the “activity (protection from FP59)” value is -0.583%. With `CSc1ccccc1OCc1cc(C(=O)NCCCn2nc(C)cc2C)no1`, the “activity (protection from FP59)” value was -1.14%. Turning to `OCC1CCCCN1CC(O)COC(c1ccc(F)cc1)c1ccc(F)cc1` (stereo not drawn), the “activity (protection from FP59)” value was -1.2%.

For `CC(NC(=O)NC1CCCCC1)C(c1cccs1)N1CCN(C)CC1` (stereo not drawn), the “activity (protection from FP59)” value is -1.43%.

Take `COc1cc2cc(CN(CCN3CCOCC3)C(=O)Nc3ccc(F)cc3)c(=O)[nH]c2cc1OC`: the “activity (protection from FP59)” value was -1.42%.

Take `Cc1cc(C)n(C(=O)c2cccc([N+](=O)[O-])c2)n1`: the “activity (protection from FP59)” value is -1.19%.

In the case of `COc1cccc(C(=O)NCc2ccc3[nH]c(C)cc3c2)c1`, the “activity (protection from FP59)” value is -1.38%.

As for `COc1ccc(NS(=O)(=O)c2cc3c(cc2C)NC(=O)CO3)c(OC)c1`, the “activity (protection from FP59)” value is -1.42%. The value for `COc1ccc(OC)c(N2C(=O)CC(Cc3cc(C)cc(C)c3)C2=O)c1` (stereo not drawn) was -1.31%; that for `COCCn1nnnc1C(C(C)C)N1CCCC(C)C1` (stereo not drawn) was -1.3%; that for `Cc1ccc(C23CC4CC(CC(C(=O)NN)(C4)C2)C3)cc1` was -1.25%. With `COc1ccc(C(=O)N2CCN(c3ccc(C(C)=O)cc3)CC2)cc1S(=O)(=O)N1CCCC1`, the “activity (protection from FP59)” value was -1.46%. With `COc1ccc2nc(C)cc(Nc3ccccc3O)c2c1` the figure was -1.53%; with `COC(=O)c1c(NC(=O)c2c(OC)cccc2OC)sc2c1C(C(=O)OC)CC2` (stereo not drawn), 12.7%; with `O=C(Cc1ccc(Cl)cc1)NC(=S)Nc1ccccc1O`, 0.767%. `Cc1ccc(C)c(-c2ccc(=O)n(Cc3c(F)cccc3Cl)n2)c1`: the “activity (protection from FP59)” value is 8.52%.

Regarding `Cc1noc(C)c1COc1ccc(C(=O)N2CCN(S(=O)(=O)c3ccc(Cl)cc3)CC2)cc1`, the “activity (protection from FP59)” value was -1.01%. The value for `COc1cccc(NC(=O)CSc2nc3ncc(Br)cc3[nH]2)c1` was -1.32%.
